Measured values taken from PubChem BioAssay.
For part of these data: Results with a measured potency or affinity are listed apart. The source made the active and inactive calls.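 The calls were made as follows, unless noted: active = primary screen inhibitor hit that blocks the TRPC4 channel at some tested dose, yielding a dose curve; inactive = the rest.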

How the values were obtained:
[1] = tested on: TRPC4 beta (transient receptor potential cation channel C4), mouse; experiment: activators of mouse TRPC4 channel, confirmation, cell-based, Fluo4 calcium, HEK293 TRPC4beta/mu-opioid, duplicates, 10 µM (AID 2426;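 active = fluorescence ratio normalized to control raised more than 50% in primary screen plus both repeat runs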); conditions: Fluo4 calcium fluorescence, at 10 µM; hits give high values
[2] = tested on: transient receptor potential cation channel C4 beta (TRPC4), mouse; experiment: activators of mouse TRPC4 channel, confirmation, cell-based, second round, Fluo4, HEK293 TRPC4beta/mu-opioid, 1 µM (AID 2461;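 active = primary screen active and over 50% activation in each of two duplicate runs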); conditions: Fluo4 calcium fluorescence, at 1 µM; hits give high values
[3] = tested on: TRPC4 (transient receptor potential cation channel C4 beta), mouse; experiment: positive allosteric modulators of mouse TRPC4, confirmation, cell-based, second round, Fluo-4, HEK293 TRPC4beta/mu-opioid, 1 µM (AID 2554;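 active = primary screen hit whose fluorescence ratio, in both repeats, exceeds the weak agonist control mean by 3 SD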); conditions: DAMGO EC20, Fluo-4 calcium flux, at 1 µM; hits give high values
[4] = tested on: TRPC4 beta (transient receptor potential cation channel C4), mouse; experiment: positive allosteric modulators of mouse TRPC4, confirmation, cell-based, Fluo-4, HEK293 TRPC4beta/mu-opioid (AID 2555;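 active = primary screen hit whose calcium fluorescence ratio, in both repeats, exceeds the weak agonist control mean by 3 SD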); conditions: DAMGO EC20, Fluo-4 calcium flux, at 10 µM; hits give high values
[5] = target: Short transient receptor potential channel 4 (Mus musculus) (UniProt Q9QUQ5); experiment: inhibitors of mouse TRPC4 channel, confirmation, cell-based, Fluo4, HEK293 TRPC4beta/mu-opioid (AID 2636;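 active = calcium signal cut by more than 3 SD below the full-agonist control yet still positive, in both repeats and the earlier primary screen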); conditions: DAMGO, Fluo4 calcium flux, at 10 µM; hits give high values
[6] = target: Short transient receptor potential channel 4 (Mus musculus) (UniProt Q9QUQ5); experiment: inhibitors of mouse TRPC4 channel, confirmation, cell-based, second round, Fluo4, HEK293 TRPC4beta/mu-opioid, 1 µM (AID 2637;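 active = calcium signal ratio cut to more than 3 SD under the fully stimulated control mean yet still positive, in both repeats and the primary screen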); conditions: Fluo4 calcium flux, DAMGO, at 1 µM; hits give high values
[7] = target: Short transient receptor potential channel 4 (Mus musculus) (UniProt Q9QUQ5); experiment: mouse TRPC4 channel activators, dose response, cell-based, HEK293 TRPC4/mu-opioid, Fluo-4 calcium (AID 434937;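 active = primary screen activator hit with a dose response curve and TRPC4 channel activation at any tested dose; inactive = no activation, no dose response, or not a primary hit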)
[8] = target: Short transient receptor potential channel 4 (Mus musculus) (UniProt Q9QUQ5); experiment: TRPC4 positive allosteric modulators, dose response, cell-based, HEK293 TRPC4/mu-opioid, Fluo-4 calcium, EC20 DAMGO (AID 434941;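 active = earlier screen potentiator hit that boosts the TRPC4 ion channel at some dose, with a dose response; inactive = no potentiation, no dose response, or not a prior hit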;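 also: calcium entry triggered by an EC20 dose of DAMGO at the co-expressed mu-opioid receptor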)
[9] = target: Short transient receptor potential channel 4 (Mus musculus) (UniProt Q9QUQ5); experiment: mouse TRPC4 channel inhibitors, dose response, cell-based, HEK293 TRPC4/mu-opioid, Fluo-4 calcium (AID 434942)
[10] = target: Short transient receptor potential channel 6 (Mus musculus) (UniProt Q61143); experiment: inhibition of mouse TRPC6 channel, confirmation, selectivity assay for TRPC4 inhibitor project, cell-based, HEK293, membrane potential dye, duplicate (AID 434948;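 active = active in primary screen and both duplicates, each dropping signal beyond three positive-control SD with fluorescence still positive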); conditions: HEK293 TRPC6, membrane potential dye fluorescence, at 10 µM, stimulated with maximal-effect acetylcholine; hits give high values
[11] = target: Short transient receptor potential channel 6 (Mus musculus) (UniProt Q61143); experiment: activation of mouse TRPC6 channel, confirmation, selectivity assay for TRPC4 activator project, cell-based, HEK293, membrane potential dye, duplicate (AID 434950;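 active = membrane potential signal rise above negative control mean plus 3 SD in both duplicates, also active in the earlier TRPC4 screen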); conditions: HEK293 TRPC6, membrane potential fluorescence, at 10 µM; hits give high values
[12] = target: Short transient receptor potential channel 6 (Mus musculus) (UniProt Q61143); experiment: TRPC6 potentiation by TRPC4 potentiator hits, confirmation, selectivity assay for TRPC4 potentiator project, HEK293 cells, membrane potential dye, duplicate (AID 434952;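 active = compound raising the membrane signal above positive-control mean plus 3 SD in both repeats, and a primary screen hit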); conditions: HEK293 TRPC6, membrane potential dye fluorescence, at 10 µM, maximal acetylcholine added after compound; hits give high values
[13] = target: Short transient receptor potential channel 4 (Mus musculus) (UniProt Q9QUQ5); experiment: calcium flux activators in TRPC4/5HT1a cells, counter-screen for TRPC4 activator project, cell-based, second counter screen, HEK293 TRPC4/5HT1a, Fluo-4 (AID 434977;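 active = calcium signal rise above buffer-control mean plus 5 SD in both duplicates, and also a hit in the primary screen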); conditions: Fluo-4 calcium flux, at 10 µM; hits give high values
[14] = calcium flux inhibitors in TRPC4/5HT1a cells, confirmation, counter-screen for TRPC4 inhibitor project, cell-based, second counter screen, HEK293 TRPC4/5HT1a, Fluo-4 (AID 434978;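 active = primary screen active whose calcium signal fell more than 3 SD beyond the full-serotonin control mean in both duplicate plates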;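 as to outcome: serotonin given first at submaximal then at maximal dose after compound preincubation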); conditions: Fluo-4 calcium flux, at 10 µM, serotonin added to trigger calcium flux; hits give high values
[15] = tested on: TRPC4 (mouse), co-expressed with 5HT1a in HEK293; experiment: calcium flux potentiators in TRPC4/5HT1a cells, confirmation, counter-screen for TRPC4 potentiator project, cell-based, second counter screen, HEK293 TRPC4/5HT1a, Fluo-4 (AID 434979;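 active = signal rise over 3 SD above mean of control wells given weak agonist, in both repeats and first screen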); conditions: Fluo-4 calcium flux, at 10 µM, serotonin added at its EC20 dose; hits give high values
[16] = calcium flux activation in mu-opioid HEK293 cells, confirmation, counter-screen for TRPC4 activator project, cell-based, HEK293 mu-opioid receptor line (AID 449723;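 active = hit in primary screen, with calcium signal over 5 SD above buffer well mean in both duplicates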;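 also: counter screen cells carry the mu-opioid receptor alone and lack TRPC4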); conditions: Fluo-4 calcium fluorescence, at 10 µM; hits give high values
[17] = calcium flux enhancement in mu-opioid HEK293 cells, confirmation, counter-screen for TRPC4 allosteric potentiator project, cell-based, HEK293 mu-opioid receptor line (AID 449724;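 active = calcium signal rise more than 3 SD above the low-dose agonist control mean, in both duplicate plates and the primary screen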); conditions: Fluo-4 calcium flux, at 10 µM, compound added before EC20 DAMGO stimulus; hits give high values

Chain of Short transient receptor potential channel 6 (Mus musculus) (Q61143 whole entry, looked up): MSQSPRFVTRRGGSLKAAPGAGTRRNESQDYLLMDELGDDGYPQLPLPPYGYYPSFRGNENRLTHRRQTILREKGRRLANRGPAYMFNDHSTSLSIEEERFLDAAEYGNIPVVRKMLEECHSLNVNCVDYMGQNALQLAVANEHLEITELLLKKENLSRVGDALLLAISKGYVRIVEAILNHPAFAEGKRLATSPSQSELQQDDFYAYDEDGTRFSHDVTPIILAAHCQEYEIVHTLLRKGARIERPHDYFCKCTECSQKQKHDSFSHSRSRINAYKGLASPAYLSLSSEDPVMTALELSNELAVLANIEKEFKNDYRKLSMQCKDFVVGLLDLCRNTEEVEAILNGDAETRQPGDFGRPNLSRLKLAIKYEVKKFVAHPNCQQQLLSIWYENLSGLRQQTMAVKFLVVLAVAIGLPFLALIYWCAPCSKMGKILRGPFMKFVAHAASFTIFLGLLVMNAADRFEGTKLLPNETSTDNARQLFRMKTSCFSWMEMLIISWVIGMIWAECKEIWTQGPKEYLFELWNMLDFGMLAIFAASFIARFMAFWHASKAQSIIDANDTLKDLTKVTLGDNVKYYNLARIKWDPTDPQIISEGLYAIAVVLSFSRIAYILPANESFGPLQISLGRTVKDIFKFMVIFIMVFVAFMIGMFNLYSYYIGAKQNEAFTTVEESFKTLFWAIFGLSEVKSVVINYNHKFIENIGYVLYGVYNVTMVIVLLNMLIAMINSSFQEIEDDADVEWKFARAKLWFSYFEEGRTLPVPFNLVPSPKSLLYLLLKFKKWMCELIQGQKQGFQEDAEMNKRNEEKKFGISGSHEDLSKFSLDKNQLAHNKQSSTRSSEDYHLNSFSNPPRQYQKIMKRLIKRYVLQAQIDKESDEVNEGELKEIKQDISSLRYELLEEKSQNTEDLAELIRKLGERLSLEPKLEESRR
Chain of Short transient receptor potential channel 4 (Mus musculus) (Q9QUQ5 whole entry, looked up): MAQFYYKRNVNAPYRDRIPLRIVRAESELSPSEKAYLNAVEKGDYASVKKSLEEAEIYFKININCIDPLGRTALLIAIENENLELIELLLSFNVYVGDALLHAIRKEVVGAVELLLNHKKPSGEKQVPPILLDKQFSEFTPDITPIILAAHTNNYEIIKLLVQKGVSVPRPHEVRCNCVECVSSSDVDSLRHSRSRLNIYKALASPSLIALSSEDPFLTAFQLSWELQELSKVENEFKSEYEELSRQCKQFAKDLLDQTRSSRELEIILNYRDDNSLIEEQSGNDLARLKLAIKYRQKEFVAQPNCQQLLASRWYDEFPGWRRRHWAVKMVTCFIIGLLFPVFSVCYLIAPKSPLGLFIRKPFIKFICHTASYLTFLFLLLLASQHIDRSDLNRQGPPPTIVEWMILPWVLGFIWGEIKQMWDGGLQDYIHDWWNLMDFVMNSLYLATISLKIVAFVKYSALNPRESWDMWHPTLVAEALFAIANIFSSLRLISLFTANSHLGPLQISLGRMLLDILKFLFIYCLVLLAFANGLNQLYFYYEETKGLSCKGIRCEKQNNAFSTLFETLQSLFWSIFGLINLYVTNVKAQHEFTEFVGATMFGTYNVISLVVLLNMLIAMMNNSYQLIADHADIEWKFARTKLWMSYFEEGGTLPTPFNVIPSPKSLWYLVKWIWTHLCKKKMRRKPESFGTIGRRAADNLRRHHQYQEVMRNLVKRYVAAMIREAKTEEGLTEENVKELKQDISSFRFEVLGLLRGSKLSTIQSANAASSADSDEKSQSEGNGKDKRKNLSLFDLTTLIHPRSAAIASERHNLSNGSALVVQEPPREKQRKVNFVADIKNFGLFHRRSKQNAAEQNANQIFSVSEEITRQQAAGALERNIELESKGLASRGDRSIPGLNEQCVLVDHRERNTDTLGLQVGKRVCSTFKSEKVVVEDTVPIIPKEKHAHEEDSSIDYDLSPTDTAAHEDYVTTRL

COc1cc(Br)cc(C2C3=C(CCCC3=O)N(c3ccc(F)cc3)C3=C2C(=O)CCC3)c1O
active: potentiation [4] 29% | potentiation [15] 31.7%
inactive: outcome [1] | outcome [2] | outcome [3] | outcome [5] | outcome [6] | outcome [7] | outcome [8] | outcome [9] | outcome [10] | outcome [11] | outcome [12] | outcome [13] | outcome [14] | outcome [16] | outcome [17]

CCc1ccc(OCc2ccc(C(=O)NCc3ccccn3)o2)cc1
inactive: outcome [1] | outcome [2] | outcome [3] | outcome [5] | outcome [6] | outcome [7] | outcome [8] | outcome [9] | outcome [10] | outcome [11] | outcome [12] | outcome [13] | outcome [14] | outcome [15] | outcome [16] | outcome [17]
active: potentiation [4] 19%

COc1cccc(N2C(=O)CC(N3CCN(CCN=CC4=C(O)CC(C)(C)CC4=O)CC3)C2=O)c1 (stereo not given)
active: potentiation [15] 15.8%
inactive: outcome [1] | outcome [2] | outcome [3] | outcome [4] | outcome [5] | outcome [6] | outcome [7] | outcome [8] | outcome [9] | outcome [10] | outcome [11] | outcome [12] | outcome [13] | outcome [14] | outcome [16] | outcome [17]

C/C=C/Cn1c(SCCCc2ccccc2)nc2c1c(=O)[nH]c(=O)n2C
inactive: outcome [1] | outcome [2] | outcome [5] | outcome [6] | outcome [7] | outcome [8] | outcome [9] | outcome [10] | outcome [11] | outcome [12] | outcome [13] | outcome [14] | outcome [16] | outcome [17]
active: potentiation [3] 12% | potentiation [4] 27% | potentiation [15] 88.5%

NN=C1c2cc([N+](=O)[O-])ccc2-c2ccc([N+](=O)[O-])cc21
inactive: outcome [1] | outcome [2] | outcome [3] | outcome [4] | outcome [5] | outcome [6] | outcome [7] | outcome [8] | outcome [9] | outcome [10] | outcome [11] | outcome [12] | outcome [13] | outcome [14] | outcome [15] | outcome [16] | outcome [17]

C=CCNC(=O)C(=O)NCC1CCCN1S(=O)(=O)c1cccs1 (stereo not given)
inactive: outcome [1] | outcome [2] | outcome [3] | outcome [4] | outcome [5] | outcome [6] | outcome [7] | outcome [8] | outcome [9] | outcome [10] | outcome [11] | outcome [12] | outcome [13] | outcome [14] | outcome [16] | outcome [17]
active: potentiation [15] 11.2%

NC(=O)c1ccc(N2CCN(c3ncc(C(F)(F)F)cc3Cl)CC2)cc1
active: potentiation [15] 11.9%
inactive: outcome [1] | outcome [2] | outcome [3] | outcome [4] | outcome [5] | outcome [6] | outcome [7] | outcome [8] | outcome [9] | outcome [10] | outcome [11] | outcome [12] | outcome [13] | outcome [14] | outcome [16] | outcome [17]

Cc1oc(-c2cccc(F)c2)nc1CN(Cc1ccccc1)C[C@@H]1CCC(=O)N1
inactive: outcome [1] | outcome [2] | outcome [3] | outcome [4] | outcome [5] | outcome [6] | outcome [7] | outcome [8] | outcome [9] | outcome [10] | outcome [11] | outcome [12] | outcome [13] | outcome [14] | outcome [15] | outcome [16] | outcome [17]

O=C(c1ccccc1F)N1CCN(c2ccc([N+](=O)[O-])c3cccnc23)CC1
inactive: outcome [1] | outcome [2] | outcome [3] | outcome [5] | outcome [6] | outcome [7] | outcome [8] | outcome [9] | outcome [10] | outcome [11] | outcome [12] | outcome [13] | outcome [14] | outcome [16] | outcome [17]
active: potentiation [4] 18% | potentiation [15] 16.5%

Cc1sc(NC(=O)C2CCCCC2C(=O)O)c(C(N)=O)c1-c1ccc(C(C)(C)C)cc1 (stereo not given)
inactive: outcome [1] | outcome [2] | outcome [3] | outcome [4] | outcome [6] | outcome [7] | outcome [8] | outcome [9] | outcome [10] | outcome [11] | outcome [12] | outcome [13] | outcome [15] | outcome [16] | outcome [17]
active: inhibition [5] 95% | inhibition [14] 18.7%

CCN(C(=O)c1cc2c(s1)-c1ccccc1OC2)c1cc(OC)ccc1OC
inactive: outcome [1] | outcome [2] | outcome [3] | outcome [4] | outcome [5] | outcome [6] | outcome [7] | outcome [8] | outcome [9] | outcome [10] | outcome [11] | outcome [12] | outcome [13] | outcome [14] | outcome [15] | outcome [16] | outcome [17]

Cc1cc(Nc2ccccc2O)c2ccccc2n1
inactive: outcome [1] | outcome [2] | outcome [3] | outcome [4] | outcome [5] | outcome [6] | outcome [7] | outcome [8] | outcome [9] | outcome [10] | outcome [11] | outcome [12] | outcome [13] | outcome [14] | outcome [15] | outcome [16] | outcome [17]

CC(C)Oc1cccc(C(=O)NC(=S)Nc2ccc(N3CCN(C)CC3)cc2)c1
inactive: outcome [1] | outcome [2] | outcome [3] | outcome [4] | outcome [5] | outcome [6] | outcome [7] | outcome [8] | outcome [9] | outcome [10] | outcome [11] | outcome [12] | outcome [13] | outcome [14] | outcome [16] | outcome [17]
active: potentiation [15] 16.6%

NC(=O)NCCN1CCN(c2ncc(C(F)(F)F)cc2Cl)CC1
active: potentiation [3] 8% | potentiation [4] 11% | potentiation [15] 22%
inactive: outcome [1] | outcome [2] | outcome [5] | outcome [6] | outcome [7] | outcome [8] | outcome [9] | outcome [10] | outcome [11] | outcome [12] | outcome [13] | outcome [14] | outcome [16] | outcome [17]

CCN(CC)CCNc1ccc(Cl)cc1[N+](=O)[O-]
active: potentiation [3] 31% | potentiation [15] 17.9%
inactive: outcome [1] | outcome [2] | outcome [4] | outcome [5] | outcome [6] | outcome [7] | outcome [8] | outcome [9] | outcome [10] | outcome [11] | outcome [12] | outcome [13] | outcome [14] | outcome [16] | outcome [17]
